Test results reported in PubChem BioAssay (NCATS).
Records with an inconclusive call do not appear. The list shows a part of the results. The source made the active and inactive calls. Unless noted, calls come from the whole dose curve; as a rule, active = well fitted curve in the direction sought with a large enough effect; inconclusive = small, poorly fitted or top-dose-only effect, or another doubt; inactive = no such curve, though single readings can be large; an effect the other way counts as inactive or inconclusive.

Tests used:
[1] = biological target: Lethal(3)malignant brain tumor-like protein 1 (Homo sapiens) (UniProt Q9Y468); assay: qHTS Assay for the Inhibitors of L3MBTL1: Hit Validation (AID 540279); conditions: L3MBTL1 methyl-lysine binding inhibition, biochemical qHTS; note: potency is the fitted concentration of half-maximal effect; nearly all actives have a fitted effect of over 70% in size
Lethal(3)malignant brain tumor-like protein 1 (Homo sapiens), sequence (Q9Y468 whole entry, looked up): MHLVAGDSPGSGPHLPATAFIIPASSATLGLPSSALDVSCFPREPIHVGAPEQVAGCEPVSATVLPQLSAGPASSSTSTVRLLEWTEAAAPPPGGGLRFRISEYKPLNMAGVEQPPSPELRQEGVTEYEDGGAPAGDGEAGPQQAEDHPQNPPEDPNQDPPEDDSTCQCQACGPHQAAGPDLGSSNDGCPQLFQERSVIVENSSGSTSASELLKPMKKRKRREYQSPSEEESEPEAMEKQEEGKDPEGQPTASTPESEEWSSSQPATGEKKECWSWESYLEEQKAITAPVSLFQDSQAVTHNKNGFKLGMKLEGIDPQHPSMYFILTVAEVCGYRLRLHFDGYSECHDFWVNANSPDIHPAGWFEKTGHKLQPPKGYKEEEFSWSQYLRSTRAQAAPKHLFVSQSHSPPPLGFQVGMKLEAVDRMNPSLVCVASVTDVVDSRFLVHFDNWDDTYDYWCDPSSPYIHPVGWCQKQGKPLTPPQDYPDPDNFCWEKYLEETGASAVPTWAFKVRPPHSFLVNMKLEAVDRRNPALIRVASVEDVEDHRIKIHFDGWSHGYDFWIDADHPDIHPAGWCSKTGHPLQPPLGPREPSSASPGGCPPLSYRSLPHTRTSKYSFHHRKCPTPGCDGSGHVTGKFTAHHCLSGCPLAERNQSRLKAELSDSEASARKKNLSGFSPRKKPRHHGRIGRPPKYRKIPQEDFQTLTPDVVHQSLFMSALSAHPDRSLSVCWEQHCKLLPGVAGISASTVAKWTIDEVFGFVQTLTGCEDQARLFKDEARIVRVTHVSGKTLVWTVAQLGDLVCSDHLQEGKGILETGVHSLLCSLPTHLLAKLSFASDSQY
Description: The histone code is comprised of many post-translational modifications that occur mainly in histone tail peptides. The identity and location of these marks are read by a variety of histone binding proteins that are emerging as important regulators of cellular differentiation and development and are increasingly being implicated in numerous disease states. Small molecule probes that disrupt the interaction between histone binding proteins and chromatin would enable a systematic chemical biology study of proteins that read the histone code and could potentially reveal new targets for drug discovery. However, no such small molecules are known. This dearth of quality molecular probes can largely be attributed to the novelty of the target class and the lack of screening assays. This proposal details the development of the first high-throughput screening assay for the discovery of inhibitors of methyl-lysine binding proteins and how it can be used to initiate a full-scale discovery effort for antagonists of histone binding proteins. […]
To each well, 2 uL of L3MBTL1 protein (final 50 nM) and 1 uL biotinylated histone peptide monomethylated at Lys9 [b-AHA-H3(1-15)K9me1] […] Microplates were then be read on an EnVision multilabel plate reader using the 1,536 plate HTS AlphaScreen aperture (excitation time 80 ms, measurement time 240 ms).

[2] = biological target: DNA polymerase iota (Homo sapiens) (UniProt Q9UNA4); assay: qHTS for Inhibitors of Polymerase Iota: Confirmatory Assay for Cherry-picked Compounds (AID 720496); conditions: Pol iota primer extension, TAMRA/BHQ fluorescence; note: potency is the fitted concentration of half-maximal effect
DNA polymerase iota (Homo sapiens), sequence (Q9UNA4 whole entry, looked up): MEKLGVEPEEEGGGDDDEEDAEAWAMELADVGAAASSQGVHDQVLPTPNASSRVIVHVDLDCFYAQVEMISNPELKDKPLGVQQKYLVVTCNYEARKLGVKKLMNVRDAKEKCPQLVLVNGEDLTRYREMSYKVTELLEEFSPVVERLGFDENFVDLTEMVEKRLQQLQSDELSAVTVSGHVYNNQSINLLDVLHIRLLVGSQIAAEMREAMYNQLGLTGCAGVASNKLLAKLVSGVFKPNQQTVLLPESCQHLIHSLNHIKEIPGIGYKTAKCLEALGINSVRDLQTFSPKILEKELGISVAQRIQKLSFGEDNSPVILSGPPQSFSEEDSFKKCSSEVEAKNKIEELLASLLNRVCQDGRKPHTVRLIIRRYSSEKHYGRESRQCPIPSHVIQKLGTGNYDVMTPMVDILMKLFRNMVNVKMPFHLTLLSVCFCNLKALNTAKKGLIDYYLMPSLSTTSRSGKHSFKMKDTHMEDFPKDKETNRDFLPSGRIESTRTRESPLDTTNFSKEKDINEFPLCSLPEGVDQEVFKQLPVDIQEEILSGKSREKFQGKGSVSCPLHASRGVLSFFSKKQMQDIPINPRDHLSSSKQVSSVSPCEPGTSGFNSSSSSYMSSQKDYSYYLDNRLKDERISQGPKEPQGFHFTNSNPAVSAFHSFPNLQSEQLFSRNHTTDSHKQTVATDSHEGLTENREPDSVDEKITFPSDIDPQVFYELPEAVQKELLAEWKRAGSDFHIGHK
Outline: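 Human Pol iota (10 nM) was preincubated 15 min at room temperature with compound, then started with 50 nM TAMRA/BHQ-2 quenched primer-template substrate. Fluorescence (ex 525/em 598 nm) was read at 0 and 10 min.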

[3] = biological target: DNA polymerase eta (Homo sapiens) (UniProt Q9Y253); assay: qHTS for Inhibitors of Polymerase Eta: Confirmatory Assay for Cherry-picked Compounds (AID 720502); conditions: Pol eta primer extension, TAMRA/BHQ fluorescence, 10 min; note: potency is the fitted concentration of half-maximal effect
DNA polymerase eta (Homo sapiens), sequence (Q9Y253 whole entry, looked up): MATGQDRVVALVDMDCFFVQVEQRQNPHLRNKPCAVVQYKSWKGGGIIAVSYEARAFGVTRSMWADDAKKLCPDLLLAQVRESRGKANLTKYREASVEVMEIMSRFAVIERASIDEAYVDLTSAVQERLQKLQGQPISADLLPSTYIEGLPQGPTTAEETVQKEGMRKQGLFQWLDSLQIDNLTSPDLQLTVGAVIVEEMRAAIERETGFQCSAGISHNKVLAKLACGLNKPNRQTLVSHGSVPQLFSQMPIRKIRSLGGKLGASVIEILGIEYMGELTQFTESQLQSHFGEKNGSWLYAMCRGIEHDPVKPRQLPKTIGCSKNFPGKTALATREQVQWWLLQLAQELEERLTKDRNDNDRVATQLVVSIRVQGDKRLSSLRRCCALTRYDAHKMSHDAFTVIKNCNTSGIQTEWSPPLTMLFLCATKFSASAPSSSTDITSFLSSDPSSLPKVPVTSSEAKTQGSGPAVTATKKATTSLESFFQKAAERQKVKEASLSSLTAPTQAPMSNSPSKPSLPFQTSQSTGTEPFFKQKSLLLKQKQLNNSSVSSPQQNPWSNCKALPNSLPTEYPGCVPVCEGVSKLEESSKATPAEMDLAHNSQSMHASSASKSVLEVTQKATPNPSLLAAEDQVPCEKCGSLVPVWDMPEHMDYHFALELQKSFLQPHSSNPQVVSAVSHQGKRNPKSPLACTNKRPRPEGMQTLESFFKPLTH
Outline: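 Quenched-fluorescence replication assay: 10 nM Pol eta, 50 nM substrate final, 15 min compound preincubation at room temperature, 10 min kinetic reaction read at 525/598 nm.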

[4] = biological target: Ferritin light chain (Equus caballus) (UniProt P02791); assay: qHTS Validation Assay for Identification of Novel General Anesthetics (AID 2323); conditions: horse apoferritin, anesthetic-site fluorescent probe displacement; series mostly up to 76.9 µM
Ferritin light chain (Equus caballus), sequence (P02791 2-175 limits assumed): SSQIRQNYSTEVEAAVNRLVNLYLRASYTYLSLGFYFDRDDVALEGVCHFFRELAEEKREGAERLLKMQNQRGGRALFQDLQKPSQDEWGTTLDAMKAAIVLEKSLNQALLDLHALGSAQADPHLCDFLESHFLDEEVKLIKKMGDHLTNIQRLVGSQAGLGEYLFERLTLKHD
Outline: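 Competitive displacement of the profluorescent anesthetic 1-AMA (50% saturated, PBS) from 10 uM apoferritin, 10 min, room temperature. Activity is normalized 380/535 nm fluorescence; concentration-response fitted with a four-parameter Hill equation.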

[5] = Validation screen for inhibitors of Lassa infection (AID 463096; calls by dose curve); conditions: Lassa virus infection, cell-based; series mostly up to 46.1 µM

SMILES | Potency [1] | Potency [2] | Potency [3] | outcome [4] | outcome [5]
Cc1c(C(=O)O)cccc1-n1c(C)cc(/C=C2\C(=O)NC(=O)N(c3ccc4c(c3)OCO4)C2=O)c1C | 1.68 µM (active) | 15 µM (active) | 8.49 µM (active) |  | 
CN1C2CCC1CC(NC(=O)c1nn(C)c3ccccc13)C2 (stereo not given) |  |  |  | inactive | inactive
